Measurements from PubChem BioAssay (NCATS).
Records with an inconclusive call do not appear. The call rests on the fitted dose curve; in most records, active means well fitted curve in either direction with a large enough effect (not every such curve was filed as active); inconclusive means small, poorly fitted or top-dose-only effect, or another doubt; inactive means flat fitted curve, though single readings scatter.

Experiment: Stat Signaling Pathway (AID 446);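 further: ME-180 cervical cancer cells given 40 pM IL-6 alongside compound; SIE-controlled beta-lactamase reporter measured as 460/530 nm FRET emission ratio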
Conditions: ME-180 SIE beta-lactamase reporter, IL-6 stimulated, 5 h; at 7.69 µM (top of the series) unless noted
Outline: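 ME-180 cells carrying a SIE-driven beta-lactamase reporter are stimulated with 40 pM IL-6 for 5 h at 37C in the presence of compound. The 460/530 nm FRET substrate ratio is read after 2.5 h at RT. Data are normalised to 300 pM IL-6 and to 125 nM JAK inhibitor controls.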
On the % scale 0 is the no-effect control and ±100 the full control effect.

activity, negative = inhibition, inactive:
COc1ccc(C(=O)N2CCC3(CCN(Cc4cc(C(F)(F)F)cc(C(F)(F)F)c4)CC3)CC2)cc1 -6.24%
c1ccc(CNc2ccnc(-c3ccc4c(c3)OCO4)n2)cc1 -18.3%
COc1cccc(-c2nc(NCc3ccc(OC)cc3OC)c3ccccc3n2)c1 -8.78%
COc1ccc(C(=O)N2CCC[C@@]3(CCN(Cc4cc(C(F)(F)F)cc(C(F)(F)F)c4)C3)C2)cc1 -1.38%
COc1ccc(CNc2nc(-c3ccc4c(c3)OCO4)nc3ccccc23)c(OC)c1 2.14%
COc1ccc(-n2c(=O)c(-c3cccs3)nc3cnc(Nc4cccc(OC)c4)nc32)cc1 -11%
COc1cccc(Cn2c(=O)c(-c3ccc(Cl)cc3)nc3cnc(OC)nc32)c1 4.34%
c1ccc(CNc2nc(-c3ccc4c(c3)OCO4)nc3ccccc23)cc1 -13%
CN(C)c1ncnc2ccc(-c3ccccc3C(F)(F)F)cc12 -12.7%
CN(C)c1ncc2nc(-c3cccs3)c(=O)n(-c3ccccc3)c2n1 21.3%
COc1cccc(Cn2c(=O)c(-c3cccs3)nc3cnc(Nc4cccc(OC)c4)nc32)c1 26.3%
COc1ccc(C(=O)N2CCC3(CCCN(Cc4cc(C(F)(F)F)cc(C(F)(F)F)c4)C3)CC2)cc1 -8.85%
N#CCCn1c(=O)c(-c2ccc(Cl)cc2)nc2cnc(Nc3ccccc3)nc21 -24.6%
COc1cccc(-c2nccc(NCc3cccs3)n2)c1 -0.369%
Cc1noc(C)c1-c1nc(Nc2ccc(F)cc2)c2ccccc2n1 4.28%
Cc1nc2cnc(N(C)C)nc2n(-c2ccccc2)c1=O -16.5%
COc1cccc(Nc2ncc3nc(-c4ccccc4)c(=O)n(C)c3n2)c1 4.13%
Cn1cc(-c2nc3cnc(N4CCOCC4)nc3n(CCC#N)c2=O)c2ccccc21 -5.04%
CCNc1ncc2nc(-c3ccccc3)c(=O)n(C)c2n1 -9.07%
COCCn1c(=O)c(-c2cccs2)nc2cnc(N3CCOCC3)nc21 -8.84%
O=c1c(-c2ccccc2)nc2cncnc2n1-c1ccccc1 0.883%
c1csc(CNc2ccnc(-c3ccc4c(c3)OCO4)n2)c1 -12.2%
O=c1c(-c2cccs2)nc2cnc(N3CCOCC3)nc2n1CCc1ccccc1 18.4%
COc1ccc(-c2nc3cnc(Nc4ccccc4)nc3n(CCC#N)c2=O)cc1 -4.64%
COc1ccccc1-c1ccc2ncnc(N(C)Cc3ccco3)c2c1 -6.49%
Cn1c(=O)c(-c2ccccc2)nc2cnc(Nc3ccccc3)nc21 8.87%
COc1ccc(C(=O)N2CCC3(CCCN(c4cccc(-c5ccccc5)c4)C3)CC2)cc1 1.07%
